Experimental data taken from PubChem BioAssay (Tox21).
Records with an inconclusive call do not appear. The source made the active and inactive calls. Unless noted, calls follow the shape of the dose curve; as a rule, active = well fitted curve in the direction sought with a large enough effect in the repeat runs; inconclusive = weak or mixed curves; inactive = no such curve, though single readings can be large; an effect the other way counts as inactive or inconclusive.

Assays:
[1] = qHTS assay for small molecule agonists of the p53 signaling pathway (AID 651631; calls by dose curve; also: nearly all actives have a fitted effect of over 15% in size)
Summary of the method: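 Agonist mode screen using a stably integrated beta-lactamase gene under p53 response elements in HCT-116 cells. Compound exposure lasts 16 h at 37 °C; fluorescence intensity is measured following 2 h FRET substrate loading.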

[2] = qHTS assay for small molecules that induce genotoxicity in human embryonic kidney cells expressing luciferase-tagged ATAD5 (AID 651632); also: nearly all actives have a fitted effect of over 15% in size
Summary of the method: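 HEK293T cells carrying a luciferase reporter tagged to ATAD5 were exposed to compound or DMSO vehicle for 16 hr at 37C, 5% CO2. Amplite was added, and after 30 min at room temperature luciferase activity was read as a marker of ATAD5 induction.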

[3] = qHTS assay for small molecule agonists of the p53 signaling pathway - cell viability (AID 651633; calls by dose curve;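 also: p53RE-bla HCT reporter cells with a stable beta-lactamase p53 reporter; series mostly up to about 83 µM; nearly all actives have a fitted effect of over 30% in size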)
Summary of the method: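 p53RE-bla cells, seeded at 4,000 per well and rested 5 h at 37 C/5% CO2, received compounds in DMSO for 16 h at 37 C. CellTiter-Glo was then added, and luminescence was read after 30 min at room temperature to gauge cytotoxicity.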

[4] = qHTS assay for small molecules that induce genotoxicity in human embryonic kidney cells expressing luciferase-tagged ATAD5 - cell viability (AID 651634; calls by dose curve; also: nearly all actives have a fitted effect of over 25% in size)
Summary of the method: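 HEK293T cells expressing luciferase-tagged ATAD5 were exposed to compound or DMSO for 15.5 hr at 37C, 5% CO2. Viability was then read as live-cell protease activity by CellTiter-Fluor fluorescence after 30 min at 37C.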

[5] = qHTS assay for small molecule disruptors of the mitochondrial membrane potential - cell viability (AID 720634; calls by dose curve;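 also: human HepG2 liver cancer cells; series mostly up to about 83 µM; nearly all actives have a fitted effect of over 20% in size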)
Summary of the method: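 HepG2 cells seeded overnight at 37 C, then exposed to compound or DMSO for 1 hr at 37 C, 5% CO2. m-MPI dye added, then CellTiter-Glo for 30 min at room temperature; viability read as ATP luminescence.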

[6] = qHTS assay to test for compound auto fluorescence at 590 nm (red) in HepG2 cells (AID 720674)
Summary of the method: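 Intrinsic compound fluorescence in the red window (Ex/Em 540/590 nm) is measured in attached HepG2 cells exposed for 1 hr, DMSO vehicle as baseline, benchmarked to Rose Bengal sodium.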

[7] = qHTS assay to test for compound auto fluorescence at 535 nm (green) in HepG2 cells (AID 720675)
[8] = qHTS assay to test for compound auto fluorescence at 460 nm (blue) in HEK293 cells (AID 720678)
Summary of the method: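 Cells were seeded and left to adhere for 4-5 hr at 37C. Compounds were then pin-transferred. After an overnight incubation at 37C under 5% CO2, intrinsic fluorescence at 405/460 nm was measured and referenced to triamterene.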

[9] = qHTS assay to test for compound auto fluorescence at 590 nm (red) in HEK293 cells (AID 720679)
Summary of the method: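 Each well held 2,000 HEK293 cells in medium containing 10% dialyzed FBS. Following 4-5 hr attachment at 37C, 23 nL test compound or DMSO was added; plates sat overnight, and red fluorescence (540/590nm) was recorded.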

[10] = qHTS assay to test for compound auto fluorescence at 535 nm (green) in HEK293 cells (AID 720680)
[11] = qHTS assay to test for compound auto fluorescence at 535 nm (green) in HEK293 cell free culture (AID 720682)
Summary of the method: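 No cells present: wells hold DMEM supplemented with 10% FBS, into which compound or vehicle is pinned. Green emission is then recorded (485 nm excitation, 535 nm emission) and scaled to fluorescein.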

[12] = qHTS assay to test for compound auto fluorescence at 590 nm (red) in HEK293 cell free culture (AID 720683)
Summary of the method: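 Tox21 10K library compounds were pinned into cell-free DMEM with 10% FBS and fluorescence was read at excitation 540 nm. Activity is expressed as Rose Bengal sodium equivalency.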

[13] = qHTS assay to test for compound auto fluorescence at 590 nm (red) in HepG2 cell free culture (AID 720684)
Summary of the method: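 Red fluorescence (540 nm excitation, 590 nm emission) was measured after compound transfer into cell-free MEM supplemented with 10% FBS. Values are equivalencies against Rose Bengal sodium.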

[14] = qHTS assay to test for compound auto fluorescence at 460 nm (blue) in HepG2 cell free culture (AID 720685)
Summary of the method: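 Compound (23 nL) or DMSO pinned into cell-free MEM with 10% FBS; blue fluorescence read at 405/460 nm excitation/emission, expressed as auto-fluorescence equivalency to triamterene.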

[15] = qHTS assay to test for compound auto fluorescence at 535 nm (green) in HepG2 cell free culture (AID 720686)
[16] = qHTS assay to test for compound auto fluorescence at 460 nm (blue) in HepG2 cells (AID 720687)
Summary of the method: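 Cells (2,000/well in MEM with 10% FBS) attached overnight at 37 C, then were exposed to compound or DMSO for 1 hr at 37 C, 5% CO2. Fluorescence read at Ex/Em 405/460 nm, expressed as triamterene-equivalent signal.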

[17] = qHTS assay for identifying genotoxic compounds that show differential cytotoxicity against isogenic chicken DT40 cell lines with known DNA damage response pathways - Rev3 mutant cell line (AID 743014); also: nearly all actives have a fitted effect of over 55% in size
[18] = qHTS assay for identifying genotoxic compounds that show differential cytotoxicity against isogenic chicken DT40 cell lines with known DNA damage response pathways - Rad54/Ku70 mutant cell line (AID 743015); also: nearly all actives have a fitted effect of over 60% in size
[19] = qHTS assay to identify small molecule antagonists of the androgen receptor (AR) signaling pathway - cell viability counter screen (AID 743033; also: nearly all actives have a fitted effect of over 45% in size)
[20] = target: Estrogen receptor (Homo sapiens) (UniProt P03372); assay: qHTS assay to identify small molecule antagonists of the estrogen receptor alpha (ER-alpha) signaling pathway (AID 743069; active = well fitted curve in the direction sought with a large enough effect in the signal ratio in the repeat runs, not every such curve was filed as active; the % refers to the signal ratio)
Chain of Estrogen receptor (Homo sapiens) (P03372 whole entry, looked up): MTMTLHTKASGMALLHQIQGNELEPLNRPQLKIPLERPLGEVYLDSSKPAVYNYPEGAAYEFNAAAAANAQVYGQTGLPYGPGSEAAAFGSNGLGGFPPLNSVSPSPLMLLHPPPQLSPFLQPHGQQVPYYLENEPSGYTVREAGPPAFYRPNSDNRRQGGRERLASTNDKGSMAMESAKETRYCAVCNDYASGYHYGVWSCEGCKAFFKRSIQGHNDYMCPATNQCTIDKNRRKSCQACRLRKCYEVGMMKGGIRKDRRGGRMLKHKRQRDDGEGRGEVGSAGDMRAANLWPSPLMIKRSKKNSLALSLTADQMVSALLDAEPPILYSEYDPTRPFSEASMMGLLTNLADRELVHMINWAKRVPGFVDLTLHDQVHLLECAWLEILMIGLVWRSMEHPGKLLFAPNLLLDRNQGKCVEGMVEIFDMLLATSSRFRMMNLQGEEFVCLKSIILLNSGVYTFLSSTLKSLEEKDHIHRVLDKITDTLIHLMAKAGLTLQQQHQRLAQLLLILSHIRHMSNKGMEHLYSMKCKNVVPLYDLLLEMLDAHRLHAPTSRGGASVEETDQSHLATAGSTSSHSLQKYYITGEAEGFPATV
Summary of the method: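 HEK293 cells stably carrying an ER-alpha-UAS-bla beta-lactamase reporter were pre-cultured overnight in 2% charcoal-stripped FBS medium. Test compounds in DMSO were added together with 17beta-estradiol for 18 hr at 37C. Read-out was fluorescence after 2 hr with LiveBLAzer B/G FRET substrate at room temperature.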

[21] = qHTS assay to identify small molecule antagonists of the estrogen receptor alpha (ER-alpha) signaling pathway - cell viability counter screen (AID 743074; calls by dose curve; also: nearly all actives have a fitted effect of over 45% in size)
[22] = target: Estrogen receptor (Homo sapiens) (UniProt P03372); assay: qHTS assay to identify small molecule agonists of the estrogen receptor alpha (ER-alpha) signaling pathway (AID 743075; calls by dose curve)
[23] = target: Estrogen receptor (Homo sapiens) (UniProt P03372); assay: qHTS assay to identify small molecule agonists of the estrogen receptor alpha (ER-alpha) signaling pathway using the BG1 cell line (AID 743079); also: nearly all actives have a fitted effect of over 20% in size
[24] = qHTS assay to identify small molecule antagonists of the estrogen receptor alpha (ER-alpha) signaling pathway using the BG1 cell line (AID 743080; calls by dose curve; also: series mostly up to about 70 µM; nearly all actives have a fitted effect of over 25% in size)
Summary of the method: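 Antagonist mode: compounds in DMSO were pinned onto BG1-Luc-4E2 cells alongside 17beta-estradiol agonist, incubated 21.5 h, and ERE-driven luciferase measured with ONE-Glo. Cytotoxicity was multiplexed using CellTiter-Fluor fluorescence.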

[25] = qHTS assay to identify small molecule antagonists of the estrogen receptor alpha (ER-alpha) signaling pathway using the BG1 cell line - cell viability counter screen (AID 743081);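 also: compound given together with 17beta-estradiol as the ER stimulus; series mostly up to about 70 µM; nearly all actives have a fitted effect of over 45% in size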
[26] = qHTS assay to identify aromatase inhibitors - cell viability counter screen (AID 743084);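 also: cells stimulated with testosterone during compound exposure; nearly all actives have a fitted effect of over 55% in size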
[27] = qHTS assay to identify small molecule that activate the aryl hydrocarbon receptor (AhR) signaling pathway - cell viability counter screen (AID 743086);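 also: HepG2 liver cells carrying the AhR DRE luciferase reporter; series mostly up to about 70 µM; nearly all actives have a fitted effect of over 45% in size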
Summary of the method: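 HepG2-AhR-luc (HG2L7.5c1) cells, 4000/well, were preincubated 5 h at 37C, exposed to compound in qHTS format for 24 hr at 37C, then given CellTiter-Fluor for 30 min; viability was read as fluorescence in the reporter wells.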

[28] = target: Peroxisome proliferator-activated receptor gamma (Homo sapiens) (UniProt P37231); assay: qHTS assay to identify small molecule agonists of the peroxisome proliferator-activated receptor gamma (PPARg) signaling pathway (AID 743094; active = well fitted activation curve with a large enough effect in the signal ratio in the repeat runs, not every such curve was filed as active; the % refers to the signal ratio)
Chain of Peroxisome proliferator-activated receptor gamma (Homo sapiens) (P37231 whole entry, looked up): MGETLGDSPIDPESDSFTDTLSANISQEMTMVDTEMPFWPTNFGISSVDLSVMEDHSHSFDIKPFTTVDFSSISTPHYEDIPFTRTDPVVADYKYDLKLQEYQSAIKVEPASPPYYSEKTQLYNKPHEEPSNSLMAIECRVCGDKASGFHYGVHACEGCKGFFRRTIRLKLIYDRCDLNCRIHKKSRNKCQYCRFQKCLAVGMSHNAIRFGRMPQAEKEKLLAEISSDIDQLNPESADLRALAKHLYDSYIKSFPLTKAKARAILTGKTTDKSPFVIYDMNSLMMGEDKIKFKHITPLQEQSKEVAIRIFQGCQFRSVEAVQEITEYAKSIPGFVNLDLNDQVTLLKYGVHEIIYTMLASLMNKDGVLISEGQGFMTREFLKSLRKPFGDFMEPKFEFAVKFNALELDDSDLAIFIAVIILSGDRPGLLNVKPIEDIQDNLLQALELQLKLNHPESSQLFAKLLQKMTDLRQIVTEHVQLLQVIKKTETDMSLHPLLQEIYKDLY
Summary of the method: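 GeneBLAzer PPARg UAS-bla HEK293H cells carrying a stably integrated beta-lactamase reporter were pre-incubated 5 h at 37C, then exposed to compounds in DMSO for 17 h at 37C; LiveBLAzer B/G FRET substrate was added for 1 h at room temperature and fluorescence read.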

[29] = qHTS assay to identify small molecule antagonists of the estrogen related receptor (ERR) signaling pathway - cell viability counter screen (AID 1224818);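 also: series mostly up to about 46 µM; viability measured after 17.5 h of compound exposure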
Summary of the method: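 ERR reporter cells plated 6 h at 37 C/5% CO2, then compounds in DMSO pin-transferred and incubated 17.5 h at 37 C. Viability read as CellTiter-Fluor fluorescence after 30 min at 37 C.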

[30] = qHTS assay to identify small molecule antagonists of the estrogen related receptor (ERR) signaling pathway (AID 1224819;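 also: luminescence from an ERR-driven luciferase reporter measured with One-Glo reagent; series mostly up to about 46 µM; nearly all actives have a fitted effect of over 50% in size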)
Summary of the method: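 ERR reporter cells were plated at 2,000 cells/well and left 6 h at 37 C/5% CO2 before pin-tool transfer of compounds in DMSO. After 18 h at 37 C, One-Glo was added and luminescence was read 30 min later at room temperature.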

[31] = qHTS assay to identify small molecule agonists of the estrogen related receptor (ERR) signaling pathway (AID 1224820)
Summary of the method: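 Quantitative HTS of the LOPAC library used NTP ERR reporter cells treated 18 h at 37 C. Signal is luminescence after One-Glo addition and a 30 min room-temperature incubation.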

[32] = system: estrogen-related receptor alpha (ERRalpha) with PGC-1alpha coactivator, human; assay: qHTS assay to identify small molecule antagonists of the estrogen related receptor signaling pathway with the pleiotropic PPARgamma coactivator (PGC) (AID 1224821; calls by dose curve;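 also: series mostly up to about 46 µM; lower luminescence signal means antagonism of PGC/ERR signalling; nearly all actives have a fitted effect of over 50% in size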)
Summary of the method: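 Quantitative HTS for antagonism: PGC/ERR cells received compounds after 6 h attachment and were incubated 18 h at 37 C, with luminescence (One-Glo) as the endpoint.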

[33] = qHTS assay to identify small molecule antagonists of the estrogen related receptor signaling pathway with the pleiotropic PPARgamma coactivator (PGC) cell viability counter screen (AID 1224822; also: series mostly up to about 46 µM)
Summary of the method: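 PGC/ERR cells were seeded at 2,000 cells/well, rested 6 h at 37 C/5% CO2, then given compounds in DMSO by pin tool and incubated 17.5 h at 37 C. Viability came from CellTiter-Fluor fluorescence after 30 min.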

[34] = qHTS assay to identify small molecule phospholipidosis (PLD) inducers (AID 1259344; active = well fitted curve in the direction sought with a large enough effect; an effect the other way counts as inactive or inconclusive)
Summary of the method: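 HepG2 cells on collagen I, attached 4 h at 37 C, were co-treated with compound and LipidTOX Red dye for 24 h at 37 C, then fixed with paraformaldehyde plus Hoechst 33342 and imaged by high-content microscopy for phospholipid accumulation.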

[35] = target: Nuclear receptor subfamily 1 group I member 2 (Rattus norvegicus) (UniProt Q9R1A7); assay: Rat pregnane X receptor (rPXR) activation by small molecules, qHTS assay (AID 1346983); conditions: rPXR luciferase reporter cells, One-Glo luminescence, 24 h; max activation: stronger effect = higher value; also: nearly all actives have a fitted effect of over 20% in size
Chain of Nuclear receptor subfamily 1 group I member 2 (Rattus norvegicus) (Q9R1A7 whole entry, looked up): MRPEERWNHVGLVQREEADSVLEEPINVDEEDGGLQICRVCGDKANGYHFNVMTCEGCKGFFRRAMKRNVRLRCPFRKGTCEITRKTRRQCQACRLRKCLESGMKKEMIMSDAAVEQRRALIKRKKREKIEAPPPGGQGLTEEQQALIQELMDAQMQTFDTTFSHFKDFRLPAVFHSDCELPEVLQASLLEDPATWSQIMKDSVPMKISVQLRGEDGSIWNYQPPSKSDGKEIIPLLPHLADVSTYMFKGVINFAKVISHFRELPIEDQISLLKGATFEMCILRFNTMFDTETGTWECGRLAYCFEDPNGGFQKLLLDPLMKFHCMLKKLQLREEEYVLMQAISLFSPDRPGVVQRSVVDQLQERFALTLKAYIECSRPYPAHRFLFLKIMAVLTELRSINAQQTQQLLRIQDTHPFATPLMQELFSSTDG
Summary of the method: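 Cell-based rPXR luciferase reporter assay, 2,000 cells per well, rested 5hr at 37 C before compound addition in DMSO, then 24 hr at 37 C. One-Glo reagent was added and luminescence read after 30 min at room temperature.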

[36] = target: Nuclear receptor subfamily 1 group I member 2 (Homo sapiens) (UniProt O75469); assay: CYP3A4 induction through human pregnane X receptor (PXR) by small molecules, qHTS assay (AID 1346984); also: nearly all actives have a fitted effect of over 40% in size
Summary of the method: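 DPX-2 cells (HepG2 co-transfected with PXR and CYP3A4 promoter-luciferase) treated with compounds 24 h at 37C; luciferin-IPA CYP3A4 substrate 3uM final added for 3 h, then One-Glo; luminescence read. qHTS format.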

[37] = target: Nuclear receptor subfamily 1 group I member 2 (Homo sapiens) (UniProt O75469); assay: Human pregnane X receptor (PXR) activation by small molecules, qHTS assay (AID 1346985); also: nearly all actives have a fitted effect of over 40% in size
Summary of the method: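 DPX-2 cells (HepG2 co-transfected with a PXR response element and a CYP3A4-promoter luciferase construct) were seeded at 2,000 per well, rested 5 hr at 37C, then exposed to DMSO-dissolved compounds for 24 hr. Activation was read as luciferase luminescence.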
% is scaled to controls: 0 for no effect and ±100 for the full control effect.

C[C@]12N[C@H](Cc3ccccc31)c1ccccc12
inactive: Potency [1] | Potency [2] | Potency [3] | Potency [4] | Potency [5] | outcome [6] | Potency [7] | Potency [8] | outcome [9] | Potency [10] | Potency [11] | outcome [12] | outcome [13] | Potency [14] | Potency [15] | Potency [16] | Potency [17] | Potency [18] | Potency [19] | Potency [20] | Potency [21] | Potency [22] | Potency [23] | Potency [24] | Potency [25] | Potency [26] | Potency [27] | Potency [28] | Potency [29] | Potency [30] | Potency [31] | Potency [32] | Potency [33] | Potency [34] | max activation [35] -5.86% | Potency [36] | Potency [37]
